# Laboratory results published in PubChem BioAssay.
# Records with an inconclusive call do not appear. Calls of active or inactive are those of the source.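 How the source made its calls, unless noted: active means viability increase at or above a cutoff of the median across tested compounds plus 3 SD (cut at about 8.5% in these data, passing the limit was not always enough); inconclusive means some gains above the cutoff, reason not given; inactive means the rest.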
# Assays:
# [1] = SK-BR-3 cell growth inhibitors, pilot screen, 24 h, human (AID 572;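 active means viability at or below 10% of carrier control in both of two separate runs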;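 further: compound exposure lasted between 18 and 24 h rather than exactly 24 h; 100% = carrier-treated control wells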); settings: SK-BR-3 viability, CellTiter-Glo luminescence, at 10 µM, stronger effect = lower value
# [2] = HUVEC growth inhibition – cell-based, human, primary screen (AID 575;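 active means viability at or below 30% in both replicate assays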;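 further: 100% = median of untreated cell wells with 0.1% DMSO on each plate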); settings: HUVEC proliferation, CellTiter-Glo luminescence, 72 h; at 10 µM; stronger effect = lower value
# [3] = growth inhibitors of H69AR lung tumor, primary screen, human, duplicate replicates (AID 580;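 active means viability at or under a set limit in both replicates, limit being median viability minus 3 SD, cut at about 48% in these data, passing the limit was not always enough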;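 further: 100% = mean luminescence of untreated wells and 0% = no signal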); settings: H69AR lung tumor cells viability, ATP luminescence, 72 h; at 10 µM; stronger effect = lower value
# [4] = reversal of MRP1-mediated doxorubicin resistance, pilot screen, H69AR cells, doxorubicin co-treatment (AID 601;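 active means viability loss from added drug above about 55%, and viability with drug at most 40%, in both replicates, limit read from the data, passing the limit was not always enough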); settings: CellTiter-Glo, 72 h, at 10 µM; for differential viability (reversal): stronger effect = higher value
# [5] = 384-well plate pilot, post-Golgi transport modulator project, inhibition of yeast transport mutant growth (AID 636; in the data active means inhibition above about 31%); settings: absorbance 615 nm, about 18 h, stronger effect = higher value
# [6] = growth suppression of yeast trafficking mutant, preliminary HTS, modulators of trafficking downstream of Golgi apparatus project, 1536-format plate, OD 615 nm (AID 637; in the data active means inhibition above about 30%); settings: yeast transport mutant growth, absorbance 615 nm, 18 h; stronger effect = higher value
# [7] = OD615 S. cerevisiae growth inhibition, permissive medium, pilot counter-assay, permissive growth control for S. cerevisiae lifespan shortening project (AID 705;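 active means growth inhibition above 25% in both replicates, a cutoff set 3 SD above the mean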); settings: OD615, 24 h, at 10 µM, stronger effect = higher value
# [8] = Restrictive medium S. cerevisiae growth inhibition, OD615, pilot screen of yeast lifespan reduction project, restrictive growth control (AID 706;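 active means growth inhibition above a set limit, 3 SD over mean compound inhibition, in both replicates, cut at about 43% in these data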;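 further: modified DeaD lifespan yeast strain shifted to restrictive glucose medium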); settings: OD615, 48 h, at 10 µM, stronger effect = higher value
# [9] = viability gain of MRP-1-high H69AR cells under doxorubicin, pilot screen, MRP-1 activator project, CellTiter-Glo, duplicate (AID 807); settings: H69AR viability with doxorubicin, CellTiter-Glo luminescence; at 10 µM; stronger effect = higher value;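 further: compound pretreatment 18-22 h then 72 h combined with doxorubicin; 0% = doxorubicin alone and 100% = vehicle without doxorubicin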
# [10] = growth suppression of beta-catenin knockout HCT116, pilot screen, human colon tumor cells (AID 823;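 active means cell viability at or below a set limit in both duplicate runs, the limit being the all-compound median minus 4 SD, cut at about 23% in these data, passing the limit was not always enough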;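 further: 0% = wells killed by 20 µM Hyamine and 100% = untreated DMSO cell wells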); settings: CellTiter-Glo, 60 h, at 10 µM, stronger effect = lower value
# [11] = growth suppression of PTEN-deleted HCT116, pilot screen, cell-based, HCT116 clonal line, CellTiter-Glo (AID 824;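 active means viability at or below 27.92% in each of two runs, the all-compound median minus 4 SD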;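 further: 0% = 20 µM Hyamine control and 100% = vehicle cell control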); settings: 60 h, at 10 µM, stronger effect = lower value
# [12] = inhibitors of the yeast RAM network, pilot screen, dse1pr::URA3 reporter, 5-FOA selection (AID 869;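 active means inhibition over a set limit, the all-compound mean plus 3 SD, in both replicate runs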;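 further: 0% = DMSO wells with no growth and 100% = 10 µM 1-NA-PP1 with full growth; RAM network block rescues cells from 5-FOA so hits raise OD615 growth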); settings: S. cerevisiae dse1pr::URA3 5-FOA growth, OD615, 2 d; at 10 µM; stronger effect = higher value; strain carries analog-sensitive mutant Cbk1 kinase
# [13] = RAM signaling pathway blockade in yeast – S. cerevisiae, Pdr1DBD-CYC8 efflux-inhibited sensitized strain, primary screen (AID 1298;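 active means RAM network inhibition above 8.4% in each of two replicates, 3 SD over the compound average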;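 further: 0% = DMSO untreated cells without growth and 100% = 10 µM 1-NA-PP1 full growth; higher means more yeast growth rescued from 5-FOA killing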); settings: S. cerevisiae cbk1-as DSE1-URA3 strain, 5-FOA growth OD615, 2 d; at 50 µM; stronger effect = higher value
# [14] = H69AR cells + 2 uM doxorubicin, measured here: viability with 2 uM doxorubicin, stronger effect = lower value
# [15] = H69AR cells, compound alone cytotoxicity
SMILES,viability [1],viability [2],viability [3],differential viability (reversal) ([4]; H69AR cells + 2 uM doxorubicin),"viability [4, 14]","viability [4, 15]",inhibition [5],inhibition [6],growth inhibition [7],growth inhibition [8],viability increase [9],viability [10],viability [11],inhibition [12],RAM network inhibition [13]
CC(Sc1n[nH]c(=O)[nH]c1=O)C(=O)OCc1ccccc1 (stereo not drawn),94% (inactive),116% (inactive),99.9% (inactive),11.6% (inactive),88.3%,99.9%,-5.6% (inactive),-0.18% (inactive),-21.9% (inactive),-8.41% (inactive),0.49% (inactive),103% (inactive),98.5% (inactive),1.66% (inactive),5.73% (inactive)
O=C(Cn1c(=O)sc2ccccc21)NCCOc1ccccc1F,102% (inactive),108% (inactive),99.4% (inactive),13.6% (inactive),85.8%,99.4%,-1.82% (inactive),-6.23% (inactive),7.09% (inactive),11.1% (inactive),-0.76% (inactive),108% (inactive),98.4% (inactive),1.38% (inactive),10.5% (inactive)
CCOC(=O)Nc1c(O)ccc2oc(C)c(-c3ccccc3)c12,102% (inactive),68.7% (inactive),99.8% (inactive),0.02% (inactive),99.8%,99.8%,0.26% (inactive),15.3% (inactive),-15.4% (inactive),-6.34% (inactive),-2.89% (inactive),79.4% (inactive),80.9% (inactive),1.51% (inactive),3.9% (inactive)
Cc1cc(C)nc(SCc2ccc3nonc3c2)n1,99% (inactive),89.9% (inactive),89.2% (inactive),15.7% (inactive),73.5%,89.2%,-6.53% (inactive),-0.18% (inactive),-9.08% (inactive),-6.27% (inactive),-0.41% (inactive),96.3% (inactive),98% (inactive),0.535% (inactive),3.64% (inactive)
CC1=C(C(=O)OC2CCCCCC2)C(c2ccc(C)o2)C2=C(CCCC2=O)N1 (stereo not drawn),124% (inactive),102% (inactive),97.2% (inactive),-3.5% (inactive),101%,97.2%,-1.49% (inactive),2.38% (inactive),-11.2% (inactive),-22.5% (inactive),-2% (inactive),70.8% (inactive),78.8% (inactive),1.77% (inactive),1.63% (inactive)
Cc1ccc(C(=O)Nc2c(C(=O)N3CCOCC3)cnn2-c2ccccc2)cc1,103% (inactive),94.5% (inactive),91.8% (inactive),16.5% (inactive),75.3%,91.8%,-4.27% (inactive),-2.91% (inactive),-7.86% (inactive),-9.73% (inactive),-1.89% (inactive),103% (inactive),102% (inactive),0.475% (inactive),-1.3% (inactive)
O=C(c1ccco1)c1nnn(Cc2ccccc2)c1-c1ccccc1,107% (inactive),102% (inactive),85.1% (inactive),3.42% (inactive),81.7%,85.1%,-2.93% (inactive),-4.73% (inactive),-6.81% (inactive),-8.41% (inactive),-2.38% (inactive),93.5% (inactive),99.1% (inactive),2.21% (inactive),-0.25% (inactive)
Cc1cc(C)n2c(SCC(=O)Nc3cc(C)on3)nnc2n1,91.5% (inactive),104% (inactive),101% (inactive),21.3% (inactive),79.2%,101%,-4.19% (inactive),5.71% (inactive),-7.78% (inactive),-16.6% (inactive),1.73% (inactive),102% (inactive),97.2% (inactive),1.88% (inactive),3.63% (inactive)
COc1cc(C(=O)NCCc2ccc3c(c2)OCCO3)ccc1OCC(=O)N1CCOCC1,100% (inactive),112% (inactive),93.3% (inactive),1.3% (inactive),92%,93.3%,-5.95% (inactive),-6.55% (inactive),-14.7% (inactive),-16% (inactive),-2.17% (inactive),97.6% (inactive),96.3% (inactive),1.68% (inactive),1.5% (inactive)
Cc1cccc(OCC(=O)Nc2ccc(N3CCCC3)cc2)c1C,112% (inactive),88.2% (inactive),–,-3.12% (inactive),59.7%,56.5%,-9.2% (inactive),1.64% (inactive),15.7% (inactive),14.8% (inactive),-3.79% (inactive),72.4% (inactive),84.8% (inactive),2.95% (inactive),5.36% (inactive)
CCCc1cc(=O)oc2cc(C)cc(OC(=O)c3ccco3)c12,97% (inactive),62.2% (inactive),95.8% (inactive),9.31% (inactive),86.5%,95.8%,-6.93% (inactive),-7.82% (inactive),-7.19% (inactive),-12.2% (inactive),-1.16% (inactive),96.7% (inactive),80.6% (inactive),3.94% (inactive),4.75% (inactive)
CSC1=N/C(=C\C=C\c2cccs2)C(=O)S1,95% (inactive),79.5% (inactive),–,-15.6% (inactive),67%,51.4%,-1.15% (inactive),-6.17% (inactive),-8% (inactive),0.455% (inactive),-3.44% (inactive),95% (inactive),99.1% (inactive),1.66% (inactive),6.92% (inactive)
c1ccc(-c2nnc(SCc3nc4ccccc4[nH]3)o2)cc1,94% (inactive),98.9% (inactive),88.8% (inactive),2.98% (inactive),85.8%,88.8%,-5.6% (inactive),0.91% (inactive),7.59% (inactive),–,-5.05% (inactive),93.5% (inactive),88.8% (inactive),1.33% (inactive),1.69% (inactive)
Cc1ccc(S(=O)(=O)N(CC(=O)N2CCC(C(N)=O)CC2)Cc2ccc(F)cc2)cc1,93% (inactive),110% (inactive),100% (inactive),11.3% (inactive),88.8%,100%,-3.87% (inactive),-3.45% (inactive),-1.11% (inactive),2.36% (inactive),-2.26% (inactive),97.5% (inactive),87.2% (inactive),-0.07% (inactive),1.49% (inactive)
COc1ccc(OCCCC(=O)Nc2nncs2)cc1,97% (inactive),101% (inactive),89.6% (inactive),6.49% (inactive),83.1%,89.6%,-5.27% (inactive),-2.73% (inactive),-11.5% (inactive),-0.545% (inactive),-0.07% (inactive),94.5% (inactive),–,2.95% (inactive),4.52% (inactive)
NC(=O)c1sc2nc(N3CCCCC3)c3c(c2c1N)CCCC3,75% (inactive),82.8% (inactive),85.7% (inactive),-0.75% (inactive),86.4%,85.7%,-6.89% (inactive),2.17% (inactive),8.56% (inactive),–,-3.63% (inactive),104% (inactive),94.6% (inactive),0.715% (inactive),5.61% (inactive)
FC(F)(F)COc1nc(N2CCCCC2)nc(N2CCNCC2)n1,82% (inactive),98.8% (inactive),92.3% (inactive),15% (inactive),77.4%,92.3%,-4.86% (inactive),-4% (inactive),4.64% (inactive),-3.79% (inactive),-3.4% (inactive),85.5% (inactive),84.5% (inactive),0.78% (inactive),-2.05% (inactive)
CC1=C(C(N)=O)C(c2ccccn2)n2nc(SCc3ccccc3)nc2N1 (stereo not drawn),88% (inactive),94% (inactive),93.8% (inactive),-2.02% (inactive),95.9%,93.8%,-3.92% (inactive),-5.64% (inactive),-2.97% (inactive),3.69% (inactive),2.38% (inactive),102% (inactive),95.6% (inactive),0.46% (inactive),2.59% (inactive)
Cn1c(=O)c2c(nc(CN3CCc4ccccc4C3)n2Cc2cccc(Cl)c2)n(C)c1=O,95% (inactive),45.5% (inactive),31.2% (active),12.7% (inactive),18.5%,31.2%,-3.2% (inactive),-1.33% (inactive),-8.07% (inactive),-5.74% (inactive),-7.3% (inactive),42.6% (inactive),47.6% (inactive),-0.785% (inactive),4.55% (inactive)
COC(=O)c1ccc(NC(=O)C2C3CCC(C3)C2C(=O)O)cc1 (stereo not drawn),96% (inactive),113% (inactive),90.4% (inactive),0.415% (inactive),90%,90.4%,2.13% (inactive),6.55% (inactive),10.2% (inactive),1.67% (inactive),-2.31% (inactive),93.7% (inactive),93.6% (inactive),1.04% (inactive),1.43% (inactive)
Cc1ccc2c(c1)C1CCCC3C1N2CC(=O)N3Cc1ccccc1 (stereo not drawn),117% (inactive),–,75.5% (inactive),-5.75% (inactive),81.3%,75.5%,0.27% (inactive),0.97% (inactive),-8.15% (inactive),-24.9% (inactive),-0.44% (inactive),–,53.3% (inactive),2.56% (inactive),7.32% (inactive)
